Screens deposited in PubChem BioAssay by National Center for Advancing Translational Sciences (NCATS).
Methyltransferases = Primary Screen for Target Class Profiling of Small Molecule Inhibitors of Methyltransferases | calls only at 40 µM | 25,000 compounds, 3.9% hits | purified enzyme, MTase-Glo SAH luminescence; stronger effect = lower value | AID 1745853, 2022; call rule not given here
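Each enzyme was reacted with SAM and its substrate, with compounds tested once at 40 uM; SAH formed was read by MTase-Glo luminescence.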
Each line names hits and unclear results; the compound was inactive in the other large screens; ! = not active in a repeat. The entries come from a sample that favours hits as a whole.

CNC1CCC(N(Cc2cccc(-c3ccncc3)c2)C(=O)c2sc3c(F)ccc(F)c3c2Cl)CC1 (configuration not stated)	Methyltransferases active!
Cc1ccc(C)c(NC(=O)c2ncn3c2C(=O)N(C2CC2)C(C)(C(=O)NCc2ccc(F)cc2)C3)c1 (configuration not stated)	none
CCN1C(=O)c2cc(C(=O)NCc3cc(OC)ccc3OC)nn2CC1(C)C(=O)NC1CCCC1 (configuration not stated)	none
COc1cccc(S(=O)(=O)N2CC3CN(C)CC(C2)O3)c1	none
CCn1cc(CN2CCN(C(=O)CCc3ccccc3)CC2)ccc1=O	none
O=C(/C=C/c1ccccc1)OC[C@]12O[C@H]1[C@@H](O)[C@@H]1C=CO[C@@H](O[C@@H]3O[C@H](CO)[C@@H](O)[C@H](O)[C@H]3O)[C@@H]12	Methyltransferases active
C=C(C)C(=O)OC1CC(CO)CCC/C(CO)=C/C2OC(=O)C(=C)C21 (configuration not stated)	none
Cc1ccc(Cn2c(=O)c3ccccc3n3c(-c4ccc(F)c(F)c4)nnc23)cc1	none
COc1cccc(-n2nc(C(=O)O)cc2-c2ccc(C3CCCCC3)c(Cl)c2)c1	Methyltransferases active
COCCOc1ccnc(-c2noc([C@@H]3CCCN3Cc3ccncc3)n2)c1	none
CN1C(=O)c2cc(NC(=O)c3cccc(N(C)C)c3)ccc2N2CCN=C12	none
COc1cccc(N2C(=O)c3cc4occc4n3CC2(C)C(=O)NC2CCCCCCC2)c1 (configuration not stated)	none
CCCNC(=O)C(CC)n1ccc2cc(S(=O)(=O)N3CCCCC3)ccc21 (configuration not stated)	none
Cn1cncc1CNC(=O)c1nc(-c2cccc(N3CCOCC3)c2)cc2c1ccn2C	none
COc1ccc(Cl)cc1NC(=O)N1CCn2cccc2C1C(C)C (configuration not stated)	none
COc1ccc(/C=C/C(=O)O[C@@H]2[C@@H](OC(C)=O)[C@@H](OC(C)=O)[C@H](O[C@H]3[C@@H]4C=CO[C@@H](O[C@@H]5O[C@H](CO)[C@@H](O)[C@H](O)[C@H]5O)[C@@H]4[C@@]4(CO)O[C@@H]34)O[C@H]2C)cc1O	Methyltransferases active
CC1(C(=O)NC2CCCCCCC2)Cn2c(ccc2-c2ccco2)C(=O)N1CCc1cccs1 (configuration not stated)	none
CCOc1ccc(CN2C(=O)c3ccc(-c4ccco4)n3CC2(C)C(=O)NC2CCCCC2C)cc1 (configuration not stated)	none
CCN(CC)CCCNC(=O)CCc1nnc2n(Cc3ccc(F)cc3)c(=O)c3ccccc3n12	Methyltransferases active
CC1(C(=O)NCc2ccccc2)Cc2ccccc2C(=O)N1Cc1ccccc1 (configuration not stated)	none
O=C(c1ccc2c(=O)nc3c(-c4ccccc4F)n[nH]n3c2c1)N1CCN(c2ccc(F)cc2)CC1	none
O=C(NCc1ccc(Cl)cc1)c1ccc2c(=O)[nH]c3c(C(=O)NC4CCCC4)sc(=S)n3c2c1	Methyltransferases active
CC(=O)NCC(=O)N1C2CCC1c1cc(Nc3ncc(C(F)(F)F)c(NC4CCC4)n3)ccc12 (configuration not stated)	Methyltransferases active
CN1C(=O)c2cc(C(=O)NCc3cccs3)nn2CC1(C)C(=O)NCc1ccc(F)cc1 (configuration not stated)	none
COc1ccc(OC)c(CN2C(=O)c3ccc(-c4ccco4)n3CC2(C)C(=O)NCc2ccc(Cl)cc2)c1 (configuration not stated)	none
Cc1cc2c(cc3n2CC(C)(C(=O)NC2CCCCCCC2)N(Cc2ccc4c(c2)OCO4)C3=O)o1 (configuration not stated)	none
COCCCN1C(=O)c2cc(-c3ccccc3)nn2CC1(C)C(=O)NCc1ccccc1 (configuration not stated)	none
COC(=O)c1cc2n(n1)CC(C)(C(=O)NC1CCCC1)N(c1ccc(Cl)cc1C)C2=O (configuration not stated)	none
CC1(C(=O)NC2CCCCCC2)Cn2c(cc3occc32)C(=O)N1CCCN1CCCCCC1 (configuration not stated)	none
CCN1C(=O)c2cc(C(=O)NCc3cccc(Br)c3)nn2CC1(C)C(=O)NC1CCCC1 (configuration not stated)	none
O=C1C(SCCO)=C(SCCO)C(=O)c2ccccc21	Methyltransferases active
CCCCN(CC)CCN1C(=O)c2cc3occc3n2CC1(C)C(=O)NC1CCCCCCC1 (configuration not stated)	none
Cc1cc2[nH]c(=O)[nH]c2cc1S(=O)(=O)N1CCN(C2CCCCC2)CC1	none
CSc1ccc(CNC(=O)CCn2ccc3cc(S(=O)(=O)N4CCCCC4)ccc32)cc1	none
COc1cc2c(NC(C)=O)c3n(c2cc1OC)CC(C)(C(=O)NC1CCCCCC1)N(CCC(C)C)C3=O (configuration not stated)	none
Cn1c2ccc(NC(=O)c3ccccc3)cc2c(=O)n2nc(C(=O)O)cc12	none
Clc1ccc(Cn2c(Cc3ccccc3)nc3ccccc32)cc1	Methyltransferases active
COc1ccc(-c2nnc(-c3ccc(OC)c(S(=O)(=O)N4CCC(C)CC4)c3)o2)cc1OC	none
O=C(CSc1nnc2n(CCc3ccccc3)c(=O)c3ccccc3n12)Nc1ccc(F)cc1F	none
Cc1ccc(Cn2c(=O)c3ccc(C(=O)NCC(C)C)cc3n3c(=O)n(Cc4ccc(F)cc4)nc23)cc1	none
Cc1ccc(-c2n[nH]n3c2nc(=O)c2ccc(C(=O)NCc4ccccc4Cl)cc23)cc1	none
CC(C)CCNC(=O)CCc1nnc2n(CCc3ccccc3)c(=O)c3ccccc3n12	none
O=C1Nc2ccccc2C12CN([S+](=O)([O-])c1ccccc1)C2	none
Cn1c(=O)n(C)c2cc(S(=O)(=O)Nc3ccc(Cl)cc3)ccc21	none
Oc1ccc(CC2NCCc3cc(O)c(O)cc32)cc1 (configuration not stated)	none
CC1(C(=O)NC2CCCC2)Cn2c(cc3sccc32)C(=O)N1Cc1ccccc1Cl (configuration not stated)	none
OC[C@H]1O[C@@H](OC[C@H]2O[C@@H](OCc3ccccc3)[C@H](O)[C@@H](O)[C@@H]2O)[C@H](O)[C@@H](O)[C@@H]1O	none
CC1CCN(CCCNC(=O)CCc2nnc3n(Cc4ccc(Cl)cc4)c(=O)c4ccccc4n23)CC1	Methyltransferases active
COc1ccc(N2CCN(C(=O)c3ccc(Nc4nc5ccccc5n5nnnc45)cc3)CC2)cc1	none
COc1cc(NC(=O)c2ccccn2)ccc1Cl	none
CC(C)CCNC(=O)C1c2c(n(C)c3ccccc23)SCC(=O)N1CCC(C)C (configuration not stated)	none
COc1cc2c(=O)[nH]c3c(C(=O)NCc4ccc5c(c4)OCO5)sc(=S)n3c2cc1OC	none
C=CC(=O)Nc1cccc(Nc2nc(Nc3ccc(NC4CN(CCF)C4)cc3OC)ncc2C(F)(F)F)c1	none
NC(=O)c1cccc2[nH]c(-c3ccc([C@H]4CCCN4)cc3F)nc12	Methyltransferases active
